Measurements reported in ChEMBL document CHEMBL1157539, “Thousands of chemical starting points for antimalarial lead identification” (Nature, 2010).

Experiments:
Assay type in all cases: functional
Plasmodium falciparum [1] = assay: GSK_TCMDC: Inhibition of Plasmodium falciparum 3D7 in whole red blood cells, using parasite LDH activity as an index of growth. Test compounds present at 2uM
Plasmodium falciparum [2] = assay: GSK_TCMDC: Inhibition of Plasmodium falciparum Dd2 in whole red blood cells, using parasite LDH activity as an index of growth. Test compounds present at 2uM
HepG2 = assay: GSK_TCMDC: Percent inhibition of human HepG2 cell line. Test compounds present at 10uM.

Row | Structure (SMILES) | Inhibition (Plasmodium falciparum [1]) [%] | Inhibition (Plasmodium falciparum [2]) [%] | Inhibition (HepG2) [%]
1 | COc1cc2c(cc1OC)C(C(=O)Nc1cc(OC)c(OC)c(OC)c1)C(c1ccc(SC)cc1)N(C)C2=O (configuration not stated) | 97 | 64 | 14
2 | Cc1cccc2nc(-c3ccc(-c4ccc(CN5CCCC(N)C5)cc4)cc3)[nH]c12.O=C(O)C(F)(F)F (configuration not stated) | 99 | 100 | 33
3 | Cc1nc(N)nc(N)c1-c1ccc(Cl)cc1 | 96 | 0 | 15
4 | CCN(CC)CCON=Cc1cc(C)c2[nH]c3ccc(OCc4ccccc4)cc3c2c1C | 98 | 29 | 29
5 | O=c1cc(-c2ccc3ccccc3c2)[nH]c2ccccc12 | 81 | 44 | 25
6 | O=C(/C=C/c1ccc(Cl)c(Cl)c1)NCCCCCN1CCCN(C(=O)Nc2ccc(C(F)(F)F)cc2)CC1 | 100 | 7 | 31
7 | COc1cccc(CN2Cc3ccccc3OC3(CCN(Cc4c[nH]c5cnccc45)CC3)C2)c1.O=C(O)C(F)(F)F | 83 | 83 | 39
8 | O=C(NCC1CCN(Cc2ccsc2)C1)c1cc(-c2cccc(C(F)(F)F)c2)cs1.O=C(O)C(F)(F)F (configuration not stated) | 98 | 15 | 37
9 | Cc1c(O)cccc1Nc1ccnc2ccc(C(F)(F)F)cc12.Cl | 96 | 51 | 0
10 | O=C(Nc1ccc(N2CCN(Cc3ccccc3Cl)CC2)cc1)c1ccc([N+](=O)[O-])o1 | 91 | 67 | 100
11 | O=C(O)C(F)(F)F.OCCN1CCN(Cc2ccc(-c3ccc(-c4nc5ccccc5[nH]4)cc3)cc2)CC1 | 100 | 58 | 6
12 | N#Cc1ccc(CN2CCC(Oc3ccc(NC(=O)c4ccccc4)cc3Cl)CC2)cc1.O=C(O)C(F)(F)F | 84 | 65 | 21
13 | CN(C)CCCn1cncc1-c1ccc2ncnc(Nc3ccc4c(cnn4Cc4ccccc4)c3)c2c1 | 100 | 77 | 17
14 | C[C@H](NC(=O)c1c(CN2CCN(C(=O)C(C)(C)C)CC2)c(-c2cccs2)nc2ccccc12)C1CCCCC1 | 89 | 62 | 2
15 | O=C(Nc1ccc(OC2CCN(Cc3ccco3)C2)c(Cl)c1)c1ccc2ncccc2c1.O=C(O)C(F)(F)F (configuration not stated) | 92 | 42 | 1
16 | CN(C)c1ccc(-c2csc(C(=O)NC3CCCCN(CCC(C)(C)C)C3)c2)cc1.O=C(O)C(F)(F)F (configuration not stated) | 91 | 68 | 10
17 | COc1ccc(Nc2c3ccc(Cl)cc3nc3ccc(OC)cc23)cc1.Cl | 94 | 99 | 14
18 | Fc1ccc2[nH]c(-c3ccc(-c4ccc(CN5CCCCC5)cc4)cc3)nc2c1.O=C(O)C(F)(F)F | 98 | 100 | 31
19 | CC(C)CN1CCN(c2nc(C#N)c3c(c2C(=S)NC2CCCCC2)CC(C)(C)OC3)CC1 | 100 | 99 | 0
